Test results as given in the supplement of paper PMC13380429.

Test system: Vero E6 infected with SARS-CoV-2
Test: inhibition of SARS-CoV-2 cytopathic effect; higher = more antiviral protection, active = above 15
Settings: 48 h

Measured: inhibition of SARS-CoV-2 cytopathic effect

Fc1cc(F)c2c(c1)[C@H]1C=CC[C@H]1C(c1cccnc1)N2 (stereo not given in full) [Golgicide A]
inactive: 1 nM -0.89% | 8.33 nM 0.7% | 100 nM -0.27% | 833.33 nM -0.71% | 10000 nM -3.16%

CCCc1c(OCCCCc2nnn[nH]2)ccc(C(C)=O)c1O [tomelukast]
inactive: 1 nM -8.82% | 8.33 nM -9.23% | 100 nM -10% | 833.33 nM -8.13% | 10000 nM -6.02%

O=C1c2c(O)ccc(O)c2C(=O)c2c(NCCNCCO)ccc(NCCNCCO)c21 [mitoxantrone]
inactive: 1 nM 0.83% | 8.33 nM 0.03% | 100 nM -2.74% | 833.33 nM -4.43% | 10000 nM -11.1%

CCc1cccc2c3c([nH]c12)C(CC)(CC(=O)O)OCC3 (stereo not given) [etodolac]
inactive: 1 nM -3.24% | 8.33 nM -2.14% | 100 nM -2.22% | 833.33 nM -1.67% | 10000 nM -0.69%

Nc1nc(OCc2ccccc2)c2nc[nH]c2n1 [O6-benzylguanine]
inactive: 1 nM 2.66% | 8.33 nM 2.87% | 100 nM -5.93% | 833.33 nM -3.87% | 10000 nM -1.55%

N#C/C(=C\c1cccn1S(=O)(=O)c1cccc([N+](=O)[O-])c1)S(=O)(=O)c1ccc(F)cc1
inactive: 1 nM -0.59% | 8.33 nM -0.34% | 100 nM -0.6% | 833.33 nM -2% | 10000 nM -0.73%

COc1ccccc1NC(=O)OCC1CCN(C(=O)OC(C)(C)C)CC1
inactive: 1 nM 0.55% | 8.33 nM -0.78% | 100 nM 1.48% | 833.33 nM -0.14% | 10000 nM 0.81%

CC(C)[C@H](CO)Nc1nc(Nc2ccc(C(=O)O)c(Cl)c2)c2ncn(C(C)C)c2n1 [purvalanol-B]
inactive: 1 nM 11.3% | 8.33 nM 5.29% | 100 nM 0.04% | 833.33 nM 4.65% | 10000 nM -1.55%

FC(F)(F)c1ccc(N2CCNCC2)nc1Cl
inactive: 1 nM 1.34% | 8.33 nM -0.28% | 100 nM 0.72% | 833.33 nM 1.94% | 10000 nM -3.98%

CCN[C@H]1C[C@H](C)S(=O)(=O)c2sc(S(N)(=O)=O)cc21 [dorzolamide]
inactive: 1 nM -0.7% | 8.33 nM -3.23% | 100 nM -4.56% | 833.33 nM -1.92% | 10000 nM -1.06%

C=C1CC[C@H](O)C/C1=C/C=C1\CCC[C@]2(C)[C@@H]([C@H](C)CCCC(C)(C)O)CC[C@@H]12 [calcifediol]
inactive: 1 nM 0.8% | 8.33 nM -2.15% | 100 nM -3.43% | 833.33 nM -0.54% | 10000 nM 0.11%

Oc1c(I)cc(I)c(O)c1I [riodoxol]
inactive: 1 nM 0% | 8.33 nM 0.37% | 100 nM -0.65% | 833.33 nM -2.42% | 10000 nM -0.9%

C/C(=C\c1csc(C)n1)[C@@H]1C[C@@H]2O[C@]2(C)CCC[C@H](C)[C@H](O)[C@@H](C)C(=O)C(C)(C)[C@@H](O)CC(=O)O1 [epothilone-B]
inactive: 1 nM -1.66% | 8.33 nM -5.81% | 100 nM -4.92% | 833.33 nM -0.91% | 10000 nM -0.53%

Cc1cc(O)cc(C)c1Cl [chloroxylenol]
inactive: 1 nM -0.09% | 8.33 nM 1.72% | 100 nM -1.3% | 833.33 nM -0.83% | 10000 nM 0.1%

O=C1c2ccccc2C(=O)c2ccccc21 [anthraquinone]
inactive: 1 nM -2.37% | 8.33 nM -0.48% | 100 nM -1.17% | 833.33 nM 1.54% | 10000 nM 0.18%

Cc1cc2nc3c(=O)[nH]c(=O)nc-3n(C[C@H](O)[C@H](O)[C@H](O)COP(=O)(O)O)c2cc1C [riboflavin-5-phosphate-sodium]
inactive: 1 nM 0.5% | 8.33 nM 3.45% | 100 nM -0.48% | 833.33 nM 1.47% | 10000 nM 0.24%

Cc1cc2c(OCC(CNC(C)(C)C)OC(=O)c3ccccc3)cccc2[nH]1 (stereo not given) [bopindolol]
inactive: 1 nM -0.9% | 8.33 nM -1.91% | 100 nM -0.64% | 833.33 nM 0.54% | 10000 nM 0.29%

CC/C(=C(/CC)c1ccc(O)cc1)c1ccc(O)cc1 [diethylstilbestrol]
inactive: 1 nM -1.15% | 8.33 nM -2.29% | 100 nM -2.18% | 833.33 nM 3.59% | 10000 nM 6.76%

COc1ccncc1C(=O)NC(=O)Nc1ccc(-c2ccccc2)c(C(F)(F)F)c1 [S1P1-agonist-III]
inactive: 1 nM -0.34% | 8.33 nM -0.01% | 100 nM -0.43% | 833.33 nM -0.2% | 10000 nM -2.64%

N[C@@H](Cn1oc(=O)[nH]c1=O)C(=O)O [L-quisqualic-acid]
inactive: 1 nM -3.6% | 8.33 nM 3.03% | 100 nM 2.21% | 833.33 nM -1.93% | 10000 nM 0.17%

COc1cc([S+](C)[O-])ccc1-c1nc2cccnc2[nH]1 (stereo not given) [sulmazole]
inactive: 1 nM -0.6% | 8.33 nM 3.93% | 100 nM 0.23% | 833.33 nM -1.34% | 10000 nM -0.68%

CCCCCCCCCCCC(=O)N(CCO)CCO [lauric-diethanolamide]
inactive: 1 nM 1.82% | 8.33 nM 1.8% | 100 nM -1.44% | 833.33 nM 1.01% | 10000 nM -2.1%

CC1(C)[C@H](C(=O)O)N2C(=O)C[C@H]2S1(=O)=O [sulbactam]
inactive: 1 nM 2.32% | 8.33 nM 2.68% | 100 nM -2.37% | 833.33 nM -0.56% | 10000 nM -3.63%

CC(C)[C@H]1C(=O)N[C@@H](CCCNC(=N)N)C(=O)NCC(=O)N[C@@H](CC(=O)O)C(=O)N[C@H](Cc2ccccc2)C(=O)N1C [cilengitide]
inactive: 1 nM -2.16% | 8.33 nM -0.5% | 100 nM -4.67% | 833.33 nM -11.1% | 10000 nM -12.6%

NCCCC[C@H](N[C@@H](CCc1ccccc1)C(=O)O)C(=O)N1CCC[C@H]1C(=O)O [lisinopril]
inactive: 1 nM 0.42% | 8.33 nM 0.67% | 100 nM 0.78% | 833.33 nM 0.97% | 10000 nM 1.56%

COC(=O)Nc1nc2cc(C(=O)c3cccs3)ccc2[nH]1 [nocodazole]
inactive: 1 nM 2.2% | 8.33 nM 3.05% | 100 nM 0.53% | 833.33 nM 1.99% | 10000 nM -1.47%

C#CCN1C(C)=C(C(=O)OC)C(c2cccc([N+](=O)[O-])c2)C(C(=O)OCC)=C1C (stereo not given)
inactive: 1 nM 0.91% | 8.33 nM 2.53% | 100 nM 0.36% | 833.33 nM 3.36% | 10000 nM 6.77%

C=CCC1(CC(C)C)C(=O)NC(=O)NC1=O [butalbital]
inactive: 1 nM -0.15% | 8.33 nM 4.37% | 100 nM 2.7% | 833.33 nM 1.69% | 10000 nM 1.37%
